The results in this text go back to ChEMBL document CHEMBL3988442, “University of Dundee, Small-Polar-MMV Screening Library” (2021).

Holding throughout (parameters): scale not given: direction of the effect not stated beside the values
Assay [1] deals with Protein translocase subunit SecA (Escherichia coli (strain K12)) (UniProt P10408). Put plainly: Assay to Identify E. coli SecA ATPase Inhibitors. The format is functional. Conditions: 30 µM.
Assay [2] addresses T1, Ubiquitin-activating enzyme e1, putative (Leishmania donovani (strain BPK282A1)) (UniProt E9BSI1).
T1 sequence (whole entry): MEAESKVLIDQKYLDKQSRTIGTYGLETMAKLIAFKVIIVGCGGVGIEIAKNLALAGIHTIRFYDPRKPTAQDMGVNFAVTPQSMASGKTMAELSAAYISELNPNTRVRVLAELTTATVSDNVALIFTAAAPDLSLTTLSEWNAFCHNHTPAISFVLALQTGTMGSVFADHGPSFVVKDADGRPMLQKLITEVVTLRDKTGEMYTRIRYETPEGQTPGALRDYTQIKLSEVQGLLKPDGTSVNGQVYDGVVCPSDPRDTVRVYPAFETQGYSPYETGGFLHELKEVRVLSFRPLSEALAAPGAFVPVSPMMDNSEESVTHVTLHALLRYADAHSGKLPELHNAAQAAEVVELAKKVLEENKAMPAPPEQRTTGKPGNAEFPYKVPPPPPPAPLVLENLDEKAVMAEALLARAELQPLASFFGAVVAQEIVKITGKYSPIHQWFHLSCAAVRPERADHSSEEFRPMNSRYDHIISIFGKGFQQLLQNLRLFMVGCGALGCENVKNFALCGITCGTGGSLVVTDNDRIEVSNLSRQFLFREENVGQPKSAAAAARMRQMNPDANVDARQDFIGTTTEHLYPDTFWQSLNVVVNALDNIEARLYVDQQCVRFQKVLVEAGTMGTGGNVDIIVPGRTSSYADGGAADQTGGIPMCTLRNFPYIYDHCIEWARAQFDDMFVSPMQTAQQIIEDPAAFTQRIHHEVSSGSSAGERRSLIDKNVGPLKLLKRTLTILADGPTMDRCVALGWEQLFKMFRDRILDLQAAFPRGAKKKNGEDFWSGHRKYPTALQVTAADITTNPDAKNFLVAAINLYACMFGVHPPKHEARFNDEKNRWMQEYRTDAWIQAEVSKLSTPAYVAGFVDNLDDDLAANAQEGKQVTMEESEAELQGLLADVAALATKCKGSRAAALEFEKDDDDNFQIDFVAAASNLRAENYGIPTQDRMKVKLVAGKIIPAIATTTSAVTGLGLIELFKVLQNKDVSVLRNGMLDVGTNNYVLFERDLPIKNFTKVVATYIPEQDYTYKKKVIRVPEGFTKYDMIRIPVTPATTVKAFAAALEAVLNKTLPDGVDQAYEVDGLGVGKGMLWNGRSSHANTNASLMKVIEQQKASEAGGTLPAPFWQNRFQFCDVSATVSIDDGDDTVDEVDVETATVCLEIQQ
Put plainly: Leishmania donovani Ubiquitin Activating Enzyme (LdE1). The format is functional. Conditions: 30 µM.

Assay [3] has as its target T2, Aspartate--tRNA(Asp/Asn) ligase (Mycobacterium tuberculosis (strain ATCC 25618 / H37Rv)) (UniProt P9WFW3). Further: in the data most compounds retested in dose-response had high values.
T2 sequence (whole entry): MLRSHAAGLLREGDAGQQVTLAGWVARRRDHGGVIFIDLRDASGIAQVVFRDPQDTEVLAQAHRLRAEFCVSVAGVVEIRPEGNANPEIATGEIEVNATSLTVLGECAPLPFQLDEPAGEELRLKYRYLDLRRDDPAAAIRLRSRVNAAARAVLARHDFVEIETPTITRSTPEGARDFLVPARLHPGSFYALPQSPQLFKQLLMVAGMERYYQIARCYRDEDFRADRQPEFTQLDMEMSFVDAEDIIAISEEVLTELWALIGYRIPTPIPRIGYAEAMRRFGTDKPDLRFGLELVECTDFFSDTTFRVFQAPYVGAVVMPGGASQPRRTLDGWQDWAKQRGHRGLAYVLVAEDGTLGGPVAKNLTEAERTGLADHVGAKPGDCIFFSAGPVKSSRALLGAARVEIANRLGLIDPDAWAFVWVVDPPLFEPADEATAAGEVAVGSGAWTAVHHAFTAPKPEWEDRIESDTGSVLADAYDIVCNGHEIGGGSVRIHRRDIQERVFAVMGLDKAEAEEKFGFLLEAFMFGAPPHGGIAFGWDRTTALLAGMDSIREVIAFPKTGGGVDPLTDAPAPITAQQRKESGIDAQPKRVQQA
The assay can be described thus: Assay for Asp RNA synthetase-1 from Mycobacterium tuberculosis. The format is functional. Conditions: 30 µM.

Assay [4] addresses Sialic acid-binding Ig-like lectin 9 (Homo sapiens) (UniProt Q9Y336). Put plainly: Hs-Siglec9 ALPHAscreen SOP 20170721. To be noted: 10 µM. Background: Alpha assays give light when donor and acceptor beads are brought close together.
The test system of the next assay is Trypanosoma cruzi. The assay can be described thus: Trypanosoma cruzi phosphomannomutase and mannose-1-phosphate guanylyltransferase assay. The format is functional. To be noted: 10 µM.
Assay [5] concerns the target T3, Arginase-2, mitochondrial (Homo sapiens) (UniProt P78540).
T3 sequence (whole entry): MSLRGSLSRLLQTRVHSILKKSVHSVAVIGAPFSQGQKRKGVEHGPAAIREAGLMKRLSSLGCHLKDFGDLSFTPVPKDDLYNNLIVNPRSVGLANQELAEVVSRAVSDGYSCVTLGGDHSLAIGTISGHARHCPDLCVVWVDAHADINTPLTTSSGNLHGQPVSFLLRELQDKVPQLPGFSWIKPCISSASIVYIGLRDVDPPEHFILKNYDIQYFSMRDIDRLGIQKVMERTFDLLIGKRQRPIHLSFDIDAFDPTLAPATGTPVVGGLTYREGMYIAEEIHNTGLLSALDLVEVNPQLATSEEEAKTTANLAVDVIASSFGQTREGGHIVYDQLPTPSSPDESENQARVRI
Put plainly: in vitro enzyme assay to detect the production of urea directly proportional to the activity of Arginase II. Further: in the data most compounds retested in dose-response had high values. The format is functional. Conditions: 33.3 µM.

Assay [6] has as its target T4, Proteasome subunit beta (Trypanosoma cruzi) (UniProt O96673).
T4 sequence (whole entry): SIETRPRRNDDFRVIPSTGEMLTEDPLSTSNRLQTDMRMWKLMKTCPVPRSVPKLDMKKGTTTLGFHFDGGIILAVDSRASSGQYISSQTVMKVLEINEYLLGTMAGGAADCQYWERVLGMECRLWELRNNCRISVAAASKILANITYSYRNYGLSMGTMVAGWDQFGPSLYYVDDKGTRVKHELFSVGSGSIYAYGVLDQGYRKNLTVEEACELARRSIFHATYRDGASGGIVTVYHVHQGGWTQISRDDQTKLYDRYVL
The assay can be described thus: Trypanosoma cruzi proteasome chymotrypsin-like activity (TcProtChymo) assay. Further: in the data most compounds retested in dose-response had high values. Conditions: 9.37 µM. The format is functional.

The next assay is filed under the species Homo sapiens. The assay can be described thus: To identify inhibition of the IFN signalling (Jak-Stat) pathway via expression of an eGFP reporter gene under the control of an IFN-stimulated response element (ISRE) containing MxA promoter. The format is functional. To be noted: 30 µM.
For assay [7], the target named is Shiga toxin 2 (Escherichia coli O157:H7) (UniProt P09385+P09386). Put plainly: E. coli 0.157:H7 Shiga Toxin SOP - stx2 screening assay. To be noted: 30 µM. The format is functional.
Assay [8] addresses T5, Tyrosyl-tRNA synthetase, putative (Trypanosoma cruzi (strain CL Brener)) (UniProt Q4DSP6).
T5 sequence (whole entry): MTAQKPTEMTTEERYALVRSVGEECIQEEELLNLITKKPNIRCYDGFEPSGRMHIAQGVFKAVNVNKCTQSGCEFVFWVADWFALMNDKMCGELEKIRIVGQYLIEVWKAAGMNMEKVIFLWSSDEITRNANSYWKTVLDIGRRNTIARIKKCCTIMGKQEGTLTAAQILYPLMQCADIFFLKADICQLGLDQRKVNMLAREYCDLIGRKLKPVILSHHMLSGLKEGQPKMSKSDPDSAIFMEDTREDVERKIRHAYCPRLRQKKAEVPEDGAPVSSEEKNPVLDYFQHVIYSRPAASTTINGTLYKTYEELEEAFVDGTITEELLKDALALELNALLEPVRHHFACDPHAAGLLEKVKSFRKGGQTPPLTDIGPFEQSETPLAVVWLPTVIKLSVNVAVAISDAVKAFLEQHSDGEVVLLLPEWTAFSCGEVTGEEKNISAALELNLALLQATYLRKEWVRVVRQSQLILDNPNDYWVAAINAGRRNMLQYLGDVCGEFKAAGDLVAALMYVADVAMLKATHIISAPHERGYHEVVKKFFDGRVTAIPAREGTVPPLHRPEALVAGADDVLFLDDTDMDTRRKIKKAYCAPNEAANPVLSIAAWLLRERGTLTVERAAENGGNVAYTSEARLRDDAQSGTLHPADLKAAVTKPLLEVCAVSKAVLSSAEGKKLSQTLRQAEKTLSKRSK
The assay can be described thus: Trypanosoma cruzi tyrosyl tRNA synthetase (TcYRS) _High Tyrosine SOP. Further: in the data most compounds retested in dose-response had high values. The format is functional. To be noted: 30 µM.

Assay [9] has as its target T5, Tyrosyl-tRNA synthetase, putative (Trypanosoma cruzi (strain CL Brener)). The assay can be described thus: Trypanosoma cruzi tyrosyl tRNA synthetase (TcYRS) SOP. The format is functional. Conditions: 30 µM.
Assay [10] deals with Chromo domain-containing protein 1 (Saccharomyces cerevisiae (strain ATCC 204508 / S288c) (Baker's yeast)) (UniProt P32657). The assay can be described thus: ScCHD-1 Enzyme Inhibition Assay. Further: in the data most compounds retested in dose-response had high values. The format is functional. Conditions: 30 µM.

For some of these results: Results with a measured potency or affinity are listed apart.

Chain of Sialic acid-binding Ig-like lectin 9 (Homo sapiens) (Q9Y336 whole entry): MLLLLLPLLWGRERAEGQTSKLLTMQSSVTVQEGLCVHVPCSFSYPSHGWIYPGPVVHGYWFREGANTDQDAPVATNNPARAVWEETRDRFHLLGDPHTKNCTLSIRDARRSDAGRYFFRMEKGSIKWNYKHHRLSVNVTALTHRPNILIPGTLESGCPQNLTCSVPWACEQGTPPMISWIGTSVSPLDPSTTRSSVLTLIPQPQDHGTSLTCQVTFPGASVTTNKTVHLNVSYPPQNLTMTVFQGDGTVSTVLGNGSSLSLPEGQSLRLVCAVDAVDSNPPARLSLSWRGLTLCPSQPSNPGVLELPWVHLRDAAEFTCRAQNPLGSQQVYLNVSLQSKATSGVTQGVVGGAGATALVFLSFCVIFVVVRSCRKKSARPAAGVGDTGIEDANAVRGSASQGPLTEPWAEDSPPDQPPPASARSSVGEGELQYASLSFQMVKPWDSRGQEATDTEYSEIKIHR
Chain of Protein translocase subunit SecA (Escherichia coli (strain K12)) (P10408 whole entry): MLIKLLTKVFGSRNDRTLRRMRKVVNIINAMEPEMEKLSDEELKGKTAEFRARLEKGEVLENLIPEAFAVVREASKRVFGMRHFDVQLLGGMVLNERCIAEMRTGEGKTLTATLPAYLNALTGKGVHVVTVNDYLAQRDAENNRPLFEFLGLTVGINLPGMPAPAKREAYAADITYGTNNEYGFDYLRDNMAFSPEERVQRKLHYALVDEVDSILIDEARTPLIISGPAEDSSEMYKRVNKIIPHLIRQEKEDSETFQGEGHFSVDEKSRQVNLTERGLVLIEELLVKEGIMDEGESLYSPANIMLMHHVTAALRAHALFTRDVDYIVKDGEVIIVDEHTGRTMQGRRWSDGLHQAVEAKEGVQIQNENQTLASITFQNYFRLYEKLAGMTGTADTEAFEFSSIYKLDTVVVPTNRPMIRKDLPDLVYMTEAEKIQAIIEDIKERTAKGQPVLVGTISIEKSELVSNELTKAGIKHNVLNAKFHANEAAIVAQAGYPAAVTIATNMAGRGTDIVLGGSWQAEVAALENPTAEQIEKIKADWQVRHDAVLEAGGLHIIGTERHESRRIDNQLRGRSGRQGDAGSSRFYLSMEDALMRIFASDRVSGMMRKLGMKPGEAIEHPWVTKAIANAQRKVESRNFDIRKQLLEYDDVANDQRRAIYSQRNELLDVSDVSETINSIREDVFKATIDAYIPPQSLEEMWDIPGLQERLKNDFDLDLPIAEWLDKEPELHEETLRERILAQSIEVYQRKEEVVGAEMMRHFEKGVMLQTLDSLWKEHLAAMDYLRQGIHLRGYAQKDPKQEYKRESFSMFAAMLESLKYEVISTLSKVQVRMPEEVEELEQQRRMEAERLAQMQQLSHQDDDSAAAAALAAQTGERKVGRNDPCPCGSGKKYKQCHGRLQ
Chain of Chromo domain-containing protein 1 (Saccharomyces cerevisiae (strain ATCC 204508 / S288c) (Baker's yeast)) (P32657 whole entry, the tested form may be a part): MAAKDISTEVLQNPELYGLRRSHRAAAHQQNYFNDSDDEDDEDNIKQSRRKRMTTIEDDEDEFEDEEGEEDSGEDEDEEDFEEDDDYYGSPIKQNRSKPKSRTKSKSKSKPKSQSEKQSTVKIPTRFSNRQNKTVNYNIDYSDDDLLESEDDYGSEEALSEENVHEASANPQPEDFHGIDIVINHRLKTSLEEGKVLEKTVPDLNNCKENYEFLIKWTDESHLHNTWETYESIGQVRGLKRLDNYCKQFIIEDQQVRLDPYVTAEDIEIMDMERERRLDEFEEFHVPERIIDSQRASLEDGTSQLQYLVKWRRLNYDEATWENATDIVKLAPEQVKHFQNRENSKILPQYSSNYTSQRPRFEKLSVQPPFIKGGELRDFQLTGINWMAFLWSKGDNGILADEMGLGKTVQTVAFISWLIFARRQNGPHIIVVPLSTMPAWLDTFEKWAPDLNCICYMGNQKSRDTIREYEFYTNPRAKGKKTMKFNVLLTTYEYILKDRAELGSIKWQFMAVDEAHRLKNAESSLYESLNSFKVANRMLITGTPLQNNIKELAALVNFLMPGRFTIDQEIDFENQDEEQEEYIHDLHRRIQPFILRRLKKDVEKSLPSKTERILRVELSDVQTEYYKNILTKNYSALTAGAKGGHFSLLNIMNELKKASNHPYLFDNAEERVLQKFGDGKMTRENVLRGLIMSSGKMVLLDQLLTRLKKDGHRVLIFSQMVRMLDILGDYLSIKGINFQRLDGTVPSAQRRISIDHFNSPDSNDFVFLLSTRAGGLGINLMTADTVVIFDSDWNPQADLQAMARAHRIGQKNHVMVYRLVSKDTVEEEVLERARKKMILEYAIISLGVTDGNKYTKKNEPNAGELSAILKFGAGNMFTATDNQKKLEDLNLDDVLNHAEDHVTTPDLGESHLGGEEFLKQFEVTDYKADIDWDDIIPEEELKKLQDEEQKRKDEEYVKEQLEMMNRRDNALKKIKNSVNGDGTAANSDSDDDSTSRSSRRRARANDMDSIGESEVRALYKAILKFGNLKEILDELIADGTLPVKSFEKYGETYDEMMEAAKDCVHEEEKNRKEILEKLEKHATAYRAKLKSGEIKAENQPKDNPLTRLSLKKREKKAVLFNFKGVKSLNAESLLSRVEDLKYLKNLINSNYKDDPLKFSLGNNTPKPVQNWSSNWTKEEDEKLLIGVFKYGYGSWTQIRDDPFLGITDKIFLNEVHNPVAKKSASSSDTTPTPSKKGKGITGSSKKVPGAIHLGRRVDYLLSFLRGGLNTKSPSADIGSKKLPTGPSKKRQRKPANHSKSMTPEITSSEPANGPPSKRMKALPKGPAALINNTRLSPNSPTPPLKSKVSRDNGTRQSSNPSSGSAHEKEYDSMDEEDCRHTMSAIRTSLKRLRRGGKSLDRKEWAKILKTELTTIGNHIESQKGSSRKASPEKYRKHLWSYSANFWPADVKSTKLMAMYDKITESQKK

For `O=C1N(Cc2cccnc2)CCC12CCCNC2` (stereo unspecified), the Percent Effect was -3.76% in [1]; 16.9% in assay [2]; 2.62% in [3]; -3.98% in [4]; -3.19% in the assay with Trypanosoma cruzi; 0.913% in assay [5]. In addition, the Percent Effect was 20% in assay [6]; 34% in the assay listed under Homo sapiens; 7.06% in [7]; 1.93% in assay [8]; 2.5% in [9]; -10.7% in assay [10].
Consider `COCC(C)NC(=O)c1cn(C(C)(C)C)c2ncccc12` (stereo unspecified), for which the Percent Effect was 0.871% in assay [1]; 14.7% in [2]; 4.78% in assay [3]; -9.18% in [4]; 4.93% in the assay on Trypanosoma cruzi; 0.443% in assay [5]. Also, the Percent Effect in assay [6] was 18.2%; in the assay listed under Homo sapiens, 6.95%; in [7], -13.5%; in assay [8], 0%; in [9] it was 10%; in assay [10], -22.6%.
`Cc1nn(C)c(N(C)C)c1CNC(C)Cc1c(F)cccc1F` (stereo unspecified): the Percent Effect was -1.71% in assay [1]; 26% in [2]; 3.29% in [3]; 10.5% in [4]; 4.85% in the assay on Trypanosoma cruzi; 5.12% in assay [5]. Moreover, the Percent Effect was 7.89% in assay [6]; 5.28% in the assay filed under Homo sapiens; -17.2% in assay [7]; 6.86% in [8]; 23.5% in assay [9]; -9.67% in assay [10].
For `O=C(Nc1cccc(OCc2cccc(F)c2)c1)C1COCCO1` (stereo unspecified), the Percent Effect in [3] stood at 0.563%.
For `O=C(Cc1c(F)cccc1F)N1CCN(CC(=O)N2CCCC2)CC1`, the Percent Effect in [1] is -1.5%; in [2], -1.3%; in [3], -5.83%; in assay [4], -2.19%; in the assay with Trypanosoma cruzi, -0.938%; in assay [5], 4.57%. In addition, the Percent Effect in assay [6] was 22.1%; in the assay listed under Homo sapiens it was 12.9%; in assay [7] it was 16.1%; in assay [8], 4.83%; in assay [9], 10%; in [10], -6.7%.
For the molecule `COc1cccc([C@@H]2CCN(Cc3ccc4ccccc4n3)C[C@H]2O)c1`, the Percent Effect is -6.38% in assay [1]; 5.41% in assay [2]; -2.79% in assay [3]; 14.7% in assay [4]; 4.56% in the assay with Trypanosoma cruzi; 18.5% in assay [5]. For the same molecule, the Percent Effect was 9.76% in assay [6]; 1.68% in the assay listed under Homo sapiens; -2.3% in [7]; 7.98% in assay [8]; 19.5% in assay [9]; -2.92% in assay [10].
